Data published in PubChem BioAssay AID1970 (National Center for Advancing Translational Sciences (NCATS), 2009).
Results filed as inconclusive are left out. The source made the active and inactive calls. The call rests on the fitted dose curve; in most records, active means well fitted inhibition curve with a large enough effect; inconclusive means small, poorly fitted or top-dose-only effect; inactive means flat fitted curve, though single readings scatter.

The molecules below were run against Dual specificity protein kinase CLK4 (Homo sapiens) (UniProt Q9HAZ1) (assay: Confirmation Assay for Inhibitors of CDC-like Kinase 4 (Kinase-Glo Assay)). Conditions: recombinant Clk4, Kinase-Glo ATP depletion luminescence; series mostly up to 47.7 µM.
Chain of Dual specificity protein kinase CLK4 (Homo sapiens) (Q9HAZ1 whole entry, looked up): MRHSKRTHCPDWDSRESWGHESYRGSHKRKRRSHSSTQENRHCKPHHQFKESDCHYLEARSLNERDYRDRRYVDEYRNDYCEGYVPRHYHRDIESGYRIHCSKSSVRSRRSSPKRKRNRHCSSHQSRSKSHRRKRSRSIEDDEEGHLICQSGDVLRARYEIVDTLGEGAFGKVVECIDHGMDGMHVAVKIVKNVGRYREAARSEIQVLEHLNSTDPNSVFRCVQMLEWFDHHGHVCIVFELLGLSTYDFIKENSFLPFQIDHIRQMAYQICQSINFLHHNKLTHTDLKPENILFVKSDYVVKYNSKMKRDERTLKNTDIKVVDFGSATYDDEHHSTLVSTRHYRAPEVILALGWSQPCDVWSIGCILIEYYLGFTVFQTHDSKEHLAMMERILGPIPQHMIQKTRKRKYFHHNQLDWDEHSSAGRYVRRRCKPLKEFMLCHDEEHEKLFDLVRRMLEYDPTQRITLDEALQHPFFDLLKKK
Summary of the method: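 RS repeat peptide (100 uM) and ATP (1 uM) phosphorylated by 25 nM Clk4 (final) in Tris pH 7.5 with MgCl2, EGTA, DTT and Triton X-100. After 4.5 h at room temperature, remaining ATP read as Kinase-Glo luminescence.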

| Compound | Potency |
| --- | --- |
| Cc1ccc(CNc2ncnc3ccc(-c4ccoc4)cc23)o1 | 519 nM (active) |
| c1nc(NCCc2cnc[nH]2)c2cc(-c3ccoc3)ccc2n1 | 412 nM (active) |
| c1cncc(-c2ccc3ncnc(NCc4ccc5c(c4)OCO5)c3c2)c1 | 6310 nM (active) |
| Cc1occc1CNc1ncnc2ccc(-c3ccc4c(c3)OCO4)cc12 | 47.5 nM (active) |
| c1cncc(-c2ccc3ncnc(NCc4cccs4)c3c2)c1 | 3980 nM (active) |
| CCOC(=O)c1ccc(-c2ccc3ncnc(NCCc4cnc[nH]4)c3c2)o1 | 92.3 nM (active) |
| Fc1c(-c2ccc3ncnc(NCc4cccs4)c3c2)ccc2c1OCO2 | 65.4 nM (active) |
| CCOC(=O)c1ccc(-c2ccc3ncnc(NCc4csc(C)n4)c3c2)o1 | 654 nM (active) |
| c1c[nH]c(CNc2ncnc3ccc(-c4ccoc4)cc23)n1 | 2920 nM (active) |
| Fc1cccc(CNc2ncnc3ccc(-c4cccc(Cl)c4)cc23)c1 | 7080 nM (active) |
| Cc1nc(CNc2ncnc3ccc(-c4oc(-c5ccccc5)nc4C)cc23)cs1 | 2320 nM (active) |
| Cc1occc1-c1ccc2ncnc(NCc3ncc[nH]3)c2c1 | 463 nM (active) |
| c1csc(CNc2ncnc3ccc(-c4ccoc4)cc23)c1 | 184 nM (active) |
| Cn1cnc(CCNc2ncnc3ccc(-c4ccc5c(c4)OCO5)cc23)c1 | 232 nM (active) |
| COc1cccc(-c2ccc3ncnc(NCc4cccc(C)c4)c3c2)c1 | 891 nM (active) |
| c1nc(OCc2cnc[nH]2)c2cc(-c3ccc4c(c3)OCO4)ccc2n1 | 6540 nM (active) |
| Cc1nc(CNc2ncnc3ccc(-c4sc(C)nc4C)cc23)cs1 | 1640 nM (active) |
| Cc1csc(CNc2ncnc3ccc(-c4ccc5c(c4)OCO5)cc23)n1 | 37.7 nM (active) |
| Clc1ccccc1-c1ccc2ncnc(NCc3cccs3)c2c1 | 7940 nM (active) |
| Cc1cccc(CNc2ncnc3ccc(-c4ccc5c(c4)OCCO5)cc23)c1 | 501 nM (active) |
| c1nc(NCc2ccc3c(c2)OCO3)c2cc(-c3ccoc3)ccc2n1 | 631 nM (active) |
| c1cncc(CNc2ncnc3ccc(-c4cccnc4)cc23)c1 | 7940 nM (active) |
| CCn1cnc(CCN(C)c2ncnc3ccc(-c4ccc5c(c4)OCO5)cc23)c1 | 1300 nM (active) |
| Fc1cccc(CNc2ncnc3ccc(-c4cccnc4)cc23)c1 | 3980 nM (active) |
| CN(C)CCNc1ncnc2ccc(-c3ccc4c(c3)OCO4)cc12 | 463 nM (active) |
| Cc1cccc(CNc2ncnc3ccc(-c4ccc5c(ccn5C)c4)cc23)c1 | 39800 nM (active) |
